Experimental data as given in the supplement of paper PMC11732987, “Enantioselective OTUD7B fragment discovery through chemoproteomics screening and high-throughput optimisation” (Communications Chemistry, 2025).

Assays:
Experiment in all cases: log2 ratio of Biotin-Ahx-Ub-VS probe labelling (fragment/DMSO); higher = less target engagement (more negative = stronger competition), active = hit call of the paper (q ≤ 0.05, log2 ratio ≤ -1)
Settings in all cases: compound concentration: 200 uM; treatment time: 3 h
ALG13 = biological target: T1, ALG13 (UniProt Q9NP73)
T1 sequence (whole entry): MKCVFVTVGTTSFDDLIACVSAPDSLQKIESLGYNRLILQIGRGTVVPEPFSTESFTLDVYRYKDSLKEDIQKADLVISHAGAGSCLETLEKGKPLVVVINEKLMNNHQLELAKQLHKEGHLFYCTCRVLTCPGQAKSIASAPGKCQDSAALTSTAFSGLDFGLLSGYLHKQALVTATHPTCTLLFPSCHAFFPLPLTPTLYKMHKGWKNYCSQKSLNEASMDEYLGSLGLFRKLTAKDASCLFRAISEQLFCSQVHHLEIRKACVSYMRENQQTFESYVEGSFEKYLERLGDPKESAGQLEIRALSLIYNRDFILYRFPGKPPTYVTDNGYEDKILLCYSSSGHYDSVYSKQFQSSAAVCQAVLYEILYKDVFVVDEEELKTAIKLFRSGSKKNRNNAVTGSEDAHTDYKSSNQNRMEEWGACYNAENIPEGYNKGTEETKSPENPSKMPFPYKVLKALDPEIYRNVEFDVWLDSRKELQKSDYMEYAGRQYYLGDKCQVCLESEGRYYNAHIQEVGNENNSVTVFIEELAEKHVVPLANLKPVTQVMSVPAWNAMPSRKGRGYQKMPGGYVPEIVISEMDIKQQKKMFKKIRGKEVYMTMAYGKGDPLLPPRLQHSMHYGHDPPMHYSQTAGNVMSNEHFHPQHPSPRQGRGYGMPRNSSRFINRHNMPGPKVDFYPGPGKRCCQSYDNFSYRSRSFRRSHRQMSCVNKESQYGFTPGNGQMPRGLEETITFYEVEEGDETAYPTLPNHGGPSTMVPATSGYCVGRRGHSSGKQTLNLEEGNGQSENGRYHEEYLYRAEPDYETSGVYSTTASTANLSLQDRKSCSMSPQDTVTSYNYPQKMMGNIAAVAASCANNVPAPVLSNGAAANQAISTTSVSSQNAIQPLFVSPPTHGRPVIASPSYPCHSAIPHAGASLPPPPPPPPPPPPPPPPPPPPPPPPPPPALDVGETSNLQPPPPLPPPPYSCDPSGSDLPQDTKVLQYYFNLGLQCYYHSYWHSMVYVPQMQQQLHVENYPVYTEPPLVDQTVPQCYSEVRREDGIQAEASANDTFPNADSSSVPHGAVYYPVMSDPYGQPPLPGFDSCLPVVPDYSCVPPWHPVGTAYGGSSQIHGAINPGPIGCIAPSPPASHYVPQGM
Summary of the method: (§1)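 HEK293T lysate (495 µg per sample, in Tris/CHAPS/IGEPAL buffer with protease inhibitors) was exposed in triplicate for 3 h to fragment at 200 µM or to vehicle, then to Biotin-Ahx-Ub-VS at 0.5 µM final for 1 h. Labelled DUBs were enriched on NeutrAvidin, digested with LysC and trypsin, and analysed by diaPASEF LC-MS/MS. Spectronaut label-free quantities were normalised to the global median, and values are average log2 ratios of fragment over vehicle from an unpaired t-test. Only proteins with ≥2 unique peptides were used.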

ATXN3 = ATXN3 (UniProt P54252)
Summary of the method: as §1

BAP1 = biological target: T2, BAP1 (UniProt Q92560)
T2 sequence (whole entry): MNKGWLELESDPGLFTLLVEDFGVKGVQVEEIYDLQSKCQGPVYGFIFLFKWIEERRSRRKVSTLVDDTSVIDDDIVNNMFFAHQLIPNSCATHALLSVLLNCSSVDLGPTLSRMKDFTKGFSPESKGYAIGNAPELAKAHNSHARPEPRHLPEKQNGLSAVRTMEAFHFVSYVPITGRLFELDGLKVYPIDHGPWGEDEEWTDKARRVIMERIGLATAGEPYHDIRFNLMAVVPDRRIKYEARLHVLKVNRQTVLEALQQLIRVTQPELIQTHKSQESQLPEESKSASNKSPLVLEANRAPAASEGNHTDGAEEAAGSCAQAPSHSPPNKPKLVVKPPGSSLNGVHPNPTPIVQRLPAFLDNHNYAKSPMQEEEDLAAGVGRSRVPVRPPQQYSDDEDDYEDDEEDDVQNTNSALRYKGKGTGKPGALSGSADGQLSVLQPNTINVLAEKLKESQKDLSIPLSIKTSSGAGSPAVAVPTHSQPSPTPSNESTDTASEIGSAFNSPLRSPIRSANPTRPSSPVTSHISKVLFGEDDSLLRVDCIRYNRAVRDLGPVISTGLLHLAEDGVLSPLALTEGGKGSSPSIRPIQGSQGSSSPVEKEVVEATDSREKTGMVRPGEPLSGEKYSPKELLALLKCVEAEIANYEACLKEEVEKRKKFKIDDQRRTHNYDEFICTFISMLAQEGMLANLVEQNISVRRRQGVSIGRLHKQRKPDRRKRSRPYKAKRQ
Summary of the method: as §1

EIF3F = EIF3F (UniProt O00303)
Summary of the method: as §1

EIF3H = EIF3H (UniProt O15372)
Summary of the method: as §1

FAM105A = biological target: T3, FAM105A (UniProt Q9NUU6)
T3 sequence (whole entry): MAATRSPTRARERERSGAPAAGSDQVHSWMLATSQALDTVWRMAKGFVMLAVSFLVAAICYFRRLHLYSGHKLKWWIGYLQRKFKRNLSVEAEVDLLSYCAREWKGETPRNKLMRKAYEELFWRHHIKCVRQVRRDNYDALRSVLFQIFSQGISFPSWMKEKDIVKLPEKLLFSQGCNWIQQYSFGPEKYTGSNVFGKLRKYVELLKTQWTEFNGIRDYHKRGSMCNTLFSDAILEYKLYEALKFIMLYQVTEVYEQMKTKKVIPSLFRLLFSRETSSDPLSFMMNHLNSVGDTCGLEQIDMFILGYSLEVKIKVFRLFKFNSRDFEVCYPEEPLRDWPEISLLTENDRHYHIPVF
Summary of the method: as §1

OTUB1 = OTUB1 (UniProt Q96FW1)
Summary of the method: as §1

OTUD4 = biological target: T4, OTUD4 (UniProt Q01804)
T4 sequence (whole entry): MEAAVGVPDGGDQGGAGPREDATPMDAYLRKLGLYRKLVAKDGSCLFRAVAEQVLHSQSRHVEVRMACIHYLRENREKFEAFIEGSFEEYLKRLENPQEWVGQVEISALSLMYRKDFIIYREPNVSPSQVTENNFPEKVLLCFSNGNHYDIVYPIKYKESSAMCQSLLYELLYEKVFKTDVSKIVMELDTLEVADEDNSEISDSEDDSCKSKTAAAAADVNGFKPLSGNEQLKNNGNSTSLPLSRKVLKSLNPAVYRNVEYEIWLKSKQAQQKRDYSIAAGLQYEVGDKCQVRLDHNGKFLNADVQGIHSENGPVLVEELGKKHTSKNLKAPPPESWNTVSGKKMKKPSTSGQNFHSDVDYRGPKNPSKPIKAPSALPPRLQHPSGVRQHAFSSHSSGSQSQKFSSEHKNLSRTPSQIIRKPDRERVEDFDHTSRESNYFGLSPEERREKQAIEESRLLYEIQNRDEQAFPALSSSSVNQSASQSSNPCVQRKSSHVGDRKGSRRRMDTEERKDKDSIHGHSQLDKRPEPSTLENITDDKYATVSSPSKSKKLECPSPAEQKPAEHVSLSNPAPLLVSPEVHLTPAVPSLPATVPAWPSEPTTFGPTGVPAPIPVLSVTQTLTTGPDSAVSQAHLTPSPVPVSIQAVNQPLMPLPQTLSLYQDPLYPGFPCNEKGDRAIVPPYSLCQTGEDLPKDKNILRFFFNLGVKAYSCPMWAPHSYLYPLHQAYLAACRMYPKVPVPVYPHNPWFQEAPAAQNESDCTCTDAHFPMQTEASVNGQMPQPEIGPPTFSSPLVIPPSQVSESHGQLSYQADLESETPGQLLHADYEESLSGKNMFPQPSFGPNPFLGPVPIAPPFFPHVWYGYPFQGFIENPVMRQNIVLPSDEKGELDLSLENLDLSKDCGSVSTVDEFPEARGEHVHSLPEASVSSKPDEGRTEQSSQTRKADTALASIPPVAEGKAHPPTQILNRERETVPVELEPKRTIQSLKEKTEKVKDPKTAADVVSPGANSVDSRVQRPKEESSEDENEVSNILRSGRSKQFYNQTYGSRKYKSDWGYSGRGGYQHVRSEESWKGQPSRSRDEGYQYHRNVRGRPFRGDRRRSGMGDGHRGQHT
Summary of the method: as §1

OTUD5 = biological target: T5, OTUD5 (UniProt Q96G74)
T5 sequence (whole entry): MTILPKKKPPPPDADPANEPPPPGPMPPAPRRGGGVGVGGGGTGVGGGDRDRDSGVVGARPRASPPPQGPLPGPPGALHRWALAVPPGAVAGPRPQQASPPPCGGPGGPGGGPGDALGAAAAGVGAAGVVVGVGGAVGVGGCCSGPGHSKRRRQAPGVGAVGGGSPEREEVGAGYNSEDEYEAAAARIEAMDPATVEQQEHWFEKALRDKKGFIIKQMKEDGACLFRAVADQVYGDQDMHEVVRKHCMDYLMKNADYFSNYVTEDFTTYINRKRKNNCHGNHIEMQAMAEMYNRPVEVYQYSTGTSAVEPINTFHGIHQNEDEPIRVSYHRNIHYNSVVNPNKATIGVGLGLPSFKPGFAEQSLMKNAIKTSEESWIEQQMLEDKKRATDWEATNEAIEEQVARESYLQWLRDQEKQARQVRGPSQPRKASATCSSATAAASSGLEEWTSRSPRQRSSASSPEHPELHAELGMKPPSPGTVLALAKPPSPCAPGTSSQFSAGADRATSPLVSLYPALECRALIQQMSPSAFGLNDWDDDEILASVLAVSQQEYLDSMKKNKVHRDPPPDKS
Summary of the method: as §1

Measured: log2 ratio of Biotin-Ahx-Ub-VS probe labelling

Chain of EIF3H (O15372 whole entry): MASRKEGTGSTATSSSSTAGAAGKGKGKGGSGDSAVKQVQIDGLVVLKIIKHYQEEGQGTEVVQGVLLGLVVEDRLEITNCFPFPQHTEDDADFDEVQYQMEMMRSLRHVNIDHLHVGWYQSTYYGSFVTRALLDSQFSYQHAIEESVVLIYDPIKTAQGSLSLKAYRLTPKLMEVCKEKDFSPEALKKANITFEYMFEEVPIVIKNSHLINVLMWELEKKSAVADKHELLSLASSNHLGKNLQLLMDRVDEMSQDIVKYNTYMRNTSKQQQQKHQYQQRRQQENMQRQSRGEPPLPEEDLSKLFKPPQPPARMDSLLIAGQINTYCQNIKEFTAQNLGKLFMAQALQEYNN
Chain of EIF3F (O00303 whole entry): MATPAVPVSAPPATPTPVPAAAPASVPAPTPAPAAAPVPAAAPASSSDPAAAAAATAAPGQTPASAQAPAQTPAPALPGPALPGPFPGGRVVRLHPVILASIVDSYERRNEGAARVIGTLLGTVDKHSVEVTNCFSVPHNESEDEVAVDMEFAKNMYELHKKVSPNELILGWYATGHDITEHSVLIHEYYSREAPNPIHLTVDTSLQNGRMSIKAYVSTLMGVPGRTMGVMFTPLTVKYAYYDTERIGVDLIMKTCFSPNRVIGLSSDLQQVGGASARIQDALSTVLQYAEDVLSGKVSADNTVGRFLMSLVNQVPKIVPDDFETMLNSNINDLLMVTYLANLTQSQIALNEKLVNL
Chain of ATXN3 (P54252 whole entry): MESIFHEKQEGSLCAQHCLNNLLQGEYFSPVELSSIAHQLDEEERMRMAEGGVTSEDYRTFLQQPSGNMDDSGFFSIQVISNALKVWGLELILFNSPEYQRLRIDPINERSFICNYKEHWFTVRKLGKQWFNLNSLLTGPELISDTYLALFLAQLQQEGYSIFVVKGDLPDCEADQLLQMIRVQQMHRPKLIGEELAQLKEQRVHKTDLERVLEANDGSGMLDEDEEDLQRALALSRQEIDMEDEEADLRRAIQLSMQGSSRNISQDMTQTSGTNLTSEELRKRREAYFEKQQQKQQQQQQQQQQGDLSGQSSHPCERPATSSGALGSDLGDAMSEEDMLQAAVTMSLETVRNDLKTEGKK
Chain of OTUB1 (Q96FW1 whole entry): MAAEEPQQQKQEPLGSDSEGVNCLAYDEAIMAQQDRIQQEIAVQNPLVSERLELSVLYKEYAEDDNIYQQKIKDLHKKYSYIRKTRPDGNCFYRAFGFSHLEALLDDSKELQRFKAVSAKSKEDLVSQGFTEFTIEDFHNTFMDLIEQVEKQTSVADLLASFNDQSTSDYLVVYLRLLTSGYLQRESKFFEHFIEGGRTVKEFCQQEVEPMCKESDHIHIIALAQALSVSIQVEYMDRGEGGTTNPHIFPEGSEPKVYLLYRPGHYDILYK

O=C(CCl)NCCC1=CCCCC1
inactive: ALG13 0.121 | ATXN3 -0.135 | BAP1 -0.56 | EIF3F -0.0695 | EIF3H 0.0525 | FAM105A -0.125 | OTUB1 0.147 | OTUD4 -0.135 | OTUD5 -0.0425
